# Measurements reported in paper PMC7819943, “Rice protein-binding microarrays: a tool to detect cis-acting elements near promoter regions in rice”.
# In all, about 68,000 sequences were measured (“fluorescence intensity (a.u.)”: median about 9,100, highest 2% from about 16,000 on). For the sample, the highest values were picked, then their nearest neighbours and some sequences at random.
# Target: OsWRKY34 (Oryza sativa, UniProt Q0JBA9 1-250)
# Experiment: protein-binding microarray (RPBM); PBS, 2% BSA, 51.3 ng/ul salmon testes DNA, 50 uM zinc acetate, 200 nM TF, 25 C, 1 h; high values mean tight binding
# Conditions: protein: recombinant; tags: N-terminal polyhistidine and DsRed monomer fusion (pET32a); label: CyDye5-dUTP incorporated in the synthesized complementary strand; 3' TTTTT single-stranded linker to array surface; dsDNA, one strand shown
# Summary of the method: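 Using Ni–NTA, transcription factors fused N-terminally to polyhistidine and DsRed were purified after expression in E. coli BL21-CodonPlus. These were incubated at 200 nM with a blocked, double-stranded custom Agilent array for 1 h at 25 °C in a buffer containing 50 µM zinc acetate, and the array was washed. The binding signal is per-feature fluorescence intensity (arbitrary units) on an Axon 4000B scanner.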
# Sequence of OsWRKY34 (Q0JBA9 entry or part of it): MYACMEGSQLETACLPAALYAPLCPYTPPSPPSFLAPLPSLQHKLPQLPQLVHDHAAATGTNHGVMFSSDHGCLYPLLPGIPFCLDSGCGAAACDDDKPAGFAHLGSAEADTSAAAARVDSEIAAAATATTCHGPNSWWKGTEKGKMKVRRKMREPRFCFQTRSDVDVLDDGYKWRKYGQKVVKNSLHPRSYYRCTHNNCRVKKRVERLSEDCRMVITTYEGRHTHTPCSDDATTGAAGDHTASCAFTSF
row,Sequence,binding signal
1,CGATCGGGCCGCGGCGCGAGGGAGGGGATCGGTGCGCGCGCGGAGTCACCTAGTGCAG,8060 fluorescence intensity (a.u.)
2,AATGGATATCAGGATATGAAGCTCAAAGTTATCGGTTATTCGGAGTCACCTAGTGCAG,8240 fluorescence intensity (a.u.)
3,TGATATCTTTTTCTTTAATGACTTTCCGTGTTTTCAACGTCGGAGTCACCTAGTGCAG,8090 fluorescence intensity (a.u.)
4,GGGAGTCAAAGTAGACTTATTCTTCCCCAATCCATCTCAGCGGAGTCACCTAGTGCAG,8330 fluorescence intensity (a.u.)
5,GGGGCGTCCCGGGAGGGGAGGGAGATGGGGAGGGAGCGGACGGAGTCACCTAGTGCAG,16800 fluorescence intensity (a.u.)
6,GAGCATCACAAGTCGCGACCTCACAGGGAGGGGCGGCGGCCGGAGTCACCTAGTGCAG,9060 fluorescence intensity (a.u.)
7,CGTACTATAATTTTGTCATTCCTGTTGAAATTTTATAATTCGGAGTCACCTAGTGCAG,9340 fluorescence intensity (a.u.)
8,GAATTTTTTTTTATCATCTTTGACGGGCACACAAATTTTACGGAGTCACCTAGTGCAG,8140 fluorescence intensity (a.u.)
9,GGGTGGGTGGGGCGGTGCTTTCCTGGAGATGGGAGAGTGGCGGAGTCACCTAGTGCAG,23000 fluorescence intensity (a.u.)
10,GCCACAGCTCTTGATTTCTCGCTGGATCCTGGTTTTCACCCGGAGTCACCTAGTGCAG,8430 fluorescence intensity (a.u.)
11,TGGGGTTGGTTTGGTTTGGAGTACATCGAGATTCGAGAGACGGAGTCACCTAGTGCAG,19900 fluorescence intensity (a.u.)
12,GAGATGTGTCCATATTTGTAGTATTGGGTGGTATCTATTTCGGAGTCACCTAGTGCAG,8550 fluorescence intensity (a.u.)
13,GCTATCTCCATCGTCTCTTTCCTTGACCACAGCGGCAATGCGGAGTCACCTAGTGCAG,9860 fluorescence intensity (a.u.)
14,ACAGTTTTCTCCATCTTGGCCATTCGTGTGCTATATCCATCGGAGTCACCTAGTGCAG,16500 fluorescence intensity (a.u.)
15,TTCTTTTTATATTTTCTTTTGTTGGTTTTTTTCGTCTCAACGGAGTCACCTAGTGCAG,13200 fluorescence intensity (a.u.)
16,CTTATTTGTAGCTTCCTTTTTTTTTCCTTTTTCTTTTATTCGGAGTCACCTAGTGCAG,10400 fluorescence intensity (a.u.)
17,CTTCTATTTTCTTTCTGCTCTTCTCTTCTCTTGTCTACTTCGGAGTCACCTAGTGCAG,10300 fluorescence intensity (a.u.)
18,TGATGTTACTTTGATTTGGGGTTTGATTTGGGAATATGCACGGAGTCACCTAGTGCAG,13500 fluorescence intensity (a.u.)
19,ATTTTCCTTGATTTTTTTTGTGTGTTTGGGAATTGGGATACGGAGTCACCTAGTGCAG,12600 fluorescence intensity (a.u.)
20,TTCTTTCCTTACGATTTTTGCTCCTGCTCTAGTTCTTGTTCGGAGTCACCTAGTGCAG,8140 fluorescence intensity (a.u.)
21,ACCTATCTTTCTCTATTTTTTATTTTTTTAGCGAAACACACGGAGTCACCTAGTGCAG,9780 fluorescence intensity (a.u.)
22,GCACACCCTCGCTCTGACGACCCTGTCACGTTGAGCTACGCGGAGTCACCTAGTGCAG,8240 fluorescence intensity (a.u.)
23,CGATACTTTCATGGGTGGGTCCTATGTTGCACGGTTGGTTCGGAGTCACCTAGTGCAG,22900 fluorescence intensity (a.u.)
24,TGCCGTGGGATGGGGTTGCGGGAGGAGGAGGGTGCTACTACGGAGTCACCTAGTGCAG,17000 fluorescence intensity (a.u.)
25,TTAATTTCACGGTTTCATCTCGACATCTCATCATCTGTTTCGGAGTCACCTAGTGCAG,12100 fluorescence intensity (a.u.)
26,AATGTTATTACTATGCCTGGAACGTCACTTATGTATGTCTCGGAGTCACCTAGTGCAG,10500 fluorescence intensity (a.u.)
27,TCTTGTATTCTCCACTAGTCTTGGGTCATCCATTCTTCAGCGGAGTCACCTAGTGCAG,8550 fluorescence intensity (a.u.)
28,ATTTTTTTTTGGCATAGTTTGTGTTCACTGCAAAAATCACCGGAGTCACCTAGTGCAG,9080 fluorescence intensity (a.u.)

row,Sequence,binding signal
1,CGAGGGTTTGGGAGTCGGGGAATTCGGGGTTTGGGGCCGCCGGAGTCACCTAGTGCAG,26700 fluorescence intensity (a.u.)
2,CGCTCCTCGCGGCCGCCGCCGCCGCCTCCCTCCTCGCCTTCGGAGTCACCTAGTGCAG,8660 fluorescence intensity (a.u.)
3,CCCACACGCGCTCCATGCATCTCCACCACGCTCCATGTGTCGGAGTCACCTAGTGCAG,11000 fluorescence intensity (a.u.)
4,CCTCGTTTTTTTTTTTGGGTTCATCTCGTGTGTTCCGTGACGGAGTCACCTAGTGCAG,18400 fluorescence intensity (a.u.)
5,AGGTGGTGTAGCGCGCGCGGGTGGGGTTGGGTTACGTGGTCGGAGTCACCTAGTGCAG,15600 fluorescence intensity (a.u.)
6,GAGACACCGACGCGTCACACCACCACGTCCGTTTCCGTACCGGAGTCACCTAGTGCAG,8300 fluorescence intensity (a.u.)
7,GTTTTGATTGGCATATGGTCCCTCCAATCCGTGTAATTGTCGGAGTCACCTAGTGCAG,8320 fluorescence intensity (a.u.)
8,GGCCGGTAGGGGTAGAACGGTCATTTCGTGCGCGGGGAGGCGGAGTCACCTAGTGCAG,9810 fluorescence intensity (a.u.)
9,GTTTATTTGGGTTCTCTTATGTGTTGGTGTGTCGATGACCCGGAGTCACCTAGTGCAG,8940 fluorescence intensity (a.u.)
10,CTCCTCTCGCCGCCGCCGCCACCGCCACCGCCGCCGCTCCCGGAGTCACCTAGTGCAG,10100 fluorescence intensity (a.u.)
11,AAAAACTGGGCCAGCTTTTTGTTTTTTTTACCACCCACAGCGGAGTCACCTAGTGCAG,9010 fluorescence intensity (a.u.)
12,CGTACCTTCTCTGTTGAATCTCCTGTTCGCTTTTCTGTTACGGAGTCACCTAGTGCAG,9160 fluorescence intensity (a.u.)
13,TTTGCACACGGGTGACTCGTCTCTTTGTACTCACTCTCTCCGGAGTCACCTAGTGCAG,9840 fluorescence intensity (a.u.)
14,TGCGAGTTCGTCGCCGCCTCCGCCGATCTCCATCAGGCGACGGAGTCACCTAGTGCAG,9610 fluorescence intensity (a.u.)
15,ATTTCACATGGCAAGATCCACGATGACTGAATTATCACACCGGAGTCACCTAGTGCAG,8200 fluorescence intensity (a.u.)
16,CAATTTTAGTTCAATCTTGGGTGTTTTCGCATGGTTCTCTCGGAGTCACCTAGTGCAG,8180 fluorescence intensity (a.u.)
17,TGGTTGAATTCTGGTTCGGGTATCCTCAATTTCGGGGTTTCGGAGTCACCTAGTGCAG,17700 fluorescence intensity (a.u.)
18,GTTTGACTTTTTTACTAGTCAAACTTATTTAAGTTTGACCCGGAGTCACCTAGTGCAG,17500 fluorescence intensity (a.u.)
19,CCTTGACAGATTAATCCTACGTTTTGACCCCATATGTTTTCGGAGTCACCTAGTGCAG,8880 fluorescence intensity (a.u.)
20,TGCACAAAGGTTATGCGATATCGACGGTATATTTCCACAACGGAGTCACCTAGTGCAG,9520 fluorescence intensity (a.u.)
21,GGGGAGGGAAGGGATGGATCGGATGCGGGTTCGGGCGGTTCGGAGTCACCTAGTGCAG,8910 fluorescence intensity (a.u.)
22,ATCTCCCGCGGTTTCGATTTGGGTTTATTTGGGCGGTGGGCGGAGTCACCTAGTGCAG,18800 fluorescence intensity (a.u.)
23,TATAGTAGTATGGGTGGAGATTTATATTTTTCTCTCGATTCGGAGTCACCTAGTGCAG,8940 fluorescence intensity (a.u.)
24,CTTTTCCCCGCGGCCATCCCCGTCGCCCCACCGCCGCCGCCGGAGTCACCTAGTGCAG,11200 fluorescence intensity (a.u.)
25,ACTAGTTGAAGGAGTTGGGGCTATAAATGGGTGGTGCTATCGGAGTCACCTAGTGCAG,10900 fluorescence intensity (a.u.)
26,GACAACCTGGAGCCCGACGACGACGAGGGGATGGGGAGGGCGGAGTCACCTAGTGCAG,8810 fluorescence intensity (a.u.)
27,GTCTACATGAACCATTCCAAATGACTTTTATAGGATTTCACGGAGTCACCTAGTGCAG,8340 fluorescence intensity (a.u.)
